Source: PubChem
Hits are enriched below; roughly 8.7% of the tested compounds scored in any of these assays.
G9a block – G9a (human) methyltransferase inhibition. Q96KQ7. G9a H3K9 monomethylation, AlphaScreen, 2 h. Potency, µM (series often up to 102 µM), without a hit: at the highest dose activity, negative = inhibition, most hits filed as inhibitors. hit rate 8.8% among 350,000. AID 504332; note: % is set by controls: 0 for no effect and ±100 for the full control effect; nearly all actives have a fitted effect of over 75% in size
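Methyltransferase reactions run at room temperature for 2 h (20 nM enzyme, 500 nM biotin-H3K9 peptide, 20 uM SAM) after a 15 min compound preincubation; product detected by AlphaScreen beads and anti-H3K9me1 antibody.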
Sfp inh – inhibitors of Bacillus subtilis Sfp phosphopantetheinyl transferase; Potency, µM, without a hit: largest response in the series, negative = inhibition, most hits filed as inhibitors; Biochemical Sfp PPTase activity, qHTS; AID 1490; hit rate 3.5% among 310,000; Q9F4F7;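 note: the enzyme is Sfp with the accession as filed and its product quenches rhodamine fluorescence; 0% = enzyme reaction without inhibitor and -100% = no enzyme wells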
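With Hepes-Na pH 7.6 buffer containing 10 mM MgCl2, Sfp (15 nM) modified BHQ-2-YbbR (12.5 uM) using rhodamine-CoA (5 uM). Two reads 30 minutes apart at 525/598 nm yielded each well's rate.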
HP1b chromo inh – blocks HP1-beta chromodomain binding to methylated histone tails; hit rate 0.56% among 390,000; AlphaScreen HP1-beta / biotin-H3K9me3 peptide binding; AID 540317; P83916; Potency, µM (doses to about 114 µM), for inactives: at the highest dose activity change, negative = inhibition, most hits filed as inhibitors; note: nearly all actives have a fitted effect of over 70% in size
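HP1-beta protein (50 nM final) preincubated 30 min at room temperature with biotinylated H3(1-18)K9me3 peptide (50 nM) in PBS pH 7.4, 0.01% Tween-20, then compound added for 30 min. AlphaScreen streptavidin donor/nickel chelate acceptor beads (10 ug/mL final), 30 min dark, luminescence read.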
JMJD2A Tudor – JMJD2A Tudor domain (human) inhibition; O75164; AlphaScreen JMJD2A-Tudor / H3K4me3 peptide binding; Potency, µM (titrated, usually from 114 µM), inactives show top-dose activity change, negative = inhibition, most hits filed as inhibitors; hit rate 4.4% among 390,000; AID 504339; note: % is set by controls: 0 for no effect and ±100 for the full control effect; nearly all actives have a fitted effect of over 50% in size
BAZ2B block – inhibitors of human BAZ2B bromodomain; Q9UIF8; AlphaScreen BAZ2B-H3K14Ac peptide displacement; AID 504333; hit rate 4.4% among 360,000; Potency, µM (titrated, usually from 114 µM), without a hit: top-dose activity change, negative = inhibition, actives largely listed as inhibitors; note: % is set by controls: 0 for no effect and ±100 for the full control effect; nearly all actives have a fitted effect of over 60% in size
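Multi-concentration screen (max 110 uM) measuring displacement of acetylated histone H3 peptide from BAZ2B by AlphaScreen, using 50 nM protein, 50 nM peptide and 10 ug/mL streptavidin donor plus Ni-chelate acceptor beads.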
ALOX12 inh – ALOX12 (human) lipoxygenase inhibition. hit rate 1.1% among 580,000. AID 1671190. Potency, µM (top dose mostly 108 µM), without a hit: top-dose activity change, negative = inhibition, most hits filed as inhibitors. purified 12hLO, xylenol orange hydroperoxide absorbance. P18054; note: % is set by controls: 0 for no effect and ±100 for the full control effect
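Purified human 12hLO at 150 nM in 25 mM Hepes, 0.01% Triton X-100, pH 7.0, preincubated 15 min at room temperature with compound. Reaction started with 40 uM arachidonic acid, 30 min at room temperature. Hydroperoxide measured by Fe-xylenol orange, 573/405 nm absorbance ratio.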
* hit, by the source's call; i = inactive; u = inconclusive; x = no result given; [ ] = dose if it differs, or a comment. Calls come from the whole dose curve; as a rule, active = well fitted curve in the direction sought with a large enough effect; inconclusive = small, poorly fitted or top-dose-only effect, or another doubt; inactive = no such curve, though single readings can be large; an effect the other way counts as inactive or inconclusive. Potency is the fitted concentration of half-maximal effect.

SMILES	G9a block	Sfp inh	HP1b chromo inh	JMJD2A Tudor	BAZ2B block	ALOX12 inh
CCCNC(=O)N1CCCC(c2noc(COCC)n2)C1 (stereo not drawn)	x	x	x	x	x	34%
CCC(Nc1ccc(OC)cc1)C(=O)N/N=C/c1ccc([N+](=O)[O-])cc1 (stereo not drawn)	u	-1%	-20%	u	45µM*	2%
COCC(=O)Nc1ccc(-c2noc([C@@H]3CCCN3C)n2)cn1	x	x	x	x	x	16%[176 µM]
O=C1c2c(nc(CNCc3ccc4c(c3)OCO4)n2Cc2ccccc2)NCCN1Cc1ccccc1F	x	x	x	x	x	71%
CCC(CC)NC(=O)/C=C/c1csc(C)n1	x	x	x	x	x	-20%
O=c1[nH]c2ccc(N=Cc3c(O)ccc4cc(Br)ccc34)cc2[nH]1	1.6µM*	3%	0%	45µM*	u	-27%
Cc1ccc2c(C)cc(=S)[nH]c2c1	50µM*	6%	33%	0%	-18%	u
Cc1cc2c(cc(C(=O)OCC(=O)NC3CCCCC3)n2C)o1	x	x	-29%[57 µM]	22µM*	x	11%
O=C(CSc1ccc(Br)cc1)N1CCN(C(=O)c2ccco2)CC1	45µM*	3%	46%	-8%	-6%	u
NNC(=O)c1cccc(Cn2cc(Br)c([N+](=O)[O-])n2)c1	40µM*	-12%	55%	3%	-23%	u
CCCC(=O)NC(c1ccccc1Cl)c1ccc2cccnc2c1O (stereo not drawn)	41%	12%	41%	-27%	-34%	-5%
Cc1ccc(/C=c2\s/c(=C(/C#N)C(=O)N3CCCC3)n(Cc3ccco3)c2=O)s1	u	13µM*	-13%	u	u	u
Cc1oc(-c2cccc(Cl)c2)nc1CN1CCCC(C(=O)NC(C)c2ccc3c(c2)OCCO3)C1 (stereo not drawn)	50µM*	6%	21%	u	u	69%
CCCNC(=O)N1CCN(c2ncccn2)CC1	15%[59 µM]	-2%	30%	-8%	7%	i
COc1ccc(CNc2ccc3cc(S(=O)(=O)N4CCCCC4)ccc3n2)cc1	11µM*	x	30%	3%	-20%	u
CC1CCCC(N2CCN(C(=O)c3ccccc3F)CC2)C1 (stereo not drawn)	-5%	10%	40%	-5%	-2%	-4%
CC1(C)CC(CC(=O)N[C@H](Cc2ccccc2)C2CC(O)C2)CC(C)(C)N1 (stereo partly drawn)	x	x	x	x	x	4%
Cc1ccc(C(=O)N2Cc3ccccc3CC2C(=O)O)cc1 (stereo not drawn)	35µM*	20%	25%	u	-26%	-19%[57.4 µM]
CN(C)CCCN(C(=O)c1ccc(S(=O)(=O)N2CCCCCC2)cc1)c1nc2c(F)cccc2s1	x	-8%	-11%	-32%	u	u
CCOC(=O)CC(=O)CSc1nc2nc(C)cc(C)n2n1	u	56µM*	19%	-14%	1%	-21%
CCN(CC)CCCN=C1N[C@@H](c2cccc(C(F)(F)F)c2)C(C(=O)OC)=C(C)N1CC	x	x	25%	25µM*	x	u
CC1(C)OC2C(CO)OC(n3cnc4c(=S)nc[nH]c43)C2O1 (stereo not drawn)	8.9µM*	16µM*	u	u	50µM*	u
COc1ccc(OC)c(S(=O)(=O)ON2C(=O)c3ccccc3C2=O)c1	1.4µM*	-101%	u	89µM*	9%[0.457 µM]	0%
CC1(C)CC(NC(=S)Nc2ccc(F)c(Cl)c2)CC(C)(C)N1	x	x	x	x	x	-28%
Cc1nc2c(sc(=S)n2Cc2ccco2)c(=O)n1CC(=O)Nc1ccccc1Cl	1%	-22%	92%	-15%	-11%[57.1 µM]	-35%
SMILES	G9a block	Sfp inh	HP1b chromo inh	JMJD2A Tudor	BAZ2B block	ALOX12 inh
CCC1(CC)NC(=O)N(CC(=O)N2N=C(c3ccc(Cl)cc3)CC2c2ccco2)C1=O (stereo not drawn)	56µM*	-12%	-15%	u	u	u
Cc1cccc(N2CCN(C(=O)c3cccc(N4C(=O)C5C6C=CC(C6)C5C4=O)c3)CC2C)c1 (stereo not drawn)	-45%	5%	22%	-24%	-26%	0%
O=C(/C=C/c1ccccc1)Oc1cccc(C(=S)N2CCOCC2)c1	40µM*	-7%	-12%	-13%	0%	-10%
COCCCN(CC(=O)Nc1ccc(N2CCOCC2)cc1)S(=O)(=O)c1ccc(Cl)cc1	u	-1%	u	79µM*	x	-25%
O=[S+]([O-])(c1cccnc1)c1nnn2c1nc(N1CCCCC1)c1ccccc12	x	x	x	x	x	14%[6.33 µM]
O=C1NN(c2ccc(F)cc2)C(=O)/C1=C\C=C\c1ccco1	u	-8%	-35%	u	-39%	45µM*
O=C(NCc1ccco1)C1CC(c2ccccc2O)=NO1 (stereo not drawn)	x	-26%	2%	u	79µM*	u
CCOC(=O)C1=C(CNc2ccc(C)c(Cl)c2)NC(=O)NC1c1ccc(Cl)cc1 (stereo not drawn)	x	x	x	x	x	8.9µM*
CCOC(=O)c1c(C)[nH]c(C(=O)Cn2c(=O)c3c(ncn3CC)n(Cc3ccccc3)c2=O)c1C	8.9µM*	-9%	5%	-22%	-6%	0%
N#Cc1ccc(Cn2c(CN3CCCCC3)nc3scc(-c4cccs4)c3c2=O)cc1	x	x	x	x	x	-3%
O=Nc1c(O)n(Cc2cccc(Cl)c2)c2ccccc12	x	6%	-4%	-27%	-31%	-20%
Cc1ccnc(SCCn2c(N3CCN(CCO)CC3)nc3c2c(=O)n(C)c(=O)n3C)n1	x	x	x	x	x	0%
COC(=O)c1ccc2nc(C[C@@H]3C[C@@H](C(C)C)[C@H](CNC(=O)C4CCCCC4)C=C3C)[nH]c2c1	x	x	x	x	x	62%
Cc1ccc(CN(C)Cc2ccco2)cc1	x	x	x	x	x	1%
